Test results from PubChem BioAssay (NCATS).
Records with an inconclusive call do not appear. Active and inactive are the calls of the source. The call rests on the fitted dose curve; in most records, active means well fitted inhibition curve with a large enough effect in the repeat runs; inconclusive means weak or mixed curves; inactive means flat fitted curve, though single readings scatter.

target: Cytochrome P450 2D6 (Homo sapiens) (UniProt P10635); assay: Cytochrome P450 family 2 subfamily D member 6 (CYP2D6) small molecule antagonists: luciferase biochemical (cell-free) qHTS assay (AID 1645840); settings: P450-Glo CYP2D6 enzyme, luciferin luminescence, 1 h; series mostly up to 57.4 µM; activity change, negative = inhibition: at the top concentration; further: nearly all actives have a fitted effect of over 55% in size
Sequence (P10635 whole entry, looked up): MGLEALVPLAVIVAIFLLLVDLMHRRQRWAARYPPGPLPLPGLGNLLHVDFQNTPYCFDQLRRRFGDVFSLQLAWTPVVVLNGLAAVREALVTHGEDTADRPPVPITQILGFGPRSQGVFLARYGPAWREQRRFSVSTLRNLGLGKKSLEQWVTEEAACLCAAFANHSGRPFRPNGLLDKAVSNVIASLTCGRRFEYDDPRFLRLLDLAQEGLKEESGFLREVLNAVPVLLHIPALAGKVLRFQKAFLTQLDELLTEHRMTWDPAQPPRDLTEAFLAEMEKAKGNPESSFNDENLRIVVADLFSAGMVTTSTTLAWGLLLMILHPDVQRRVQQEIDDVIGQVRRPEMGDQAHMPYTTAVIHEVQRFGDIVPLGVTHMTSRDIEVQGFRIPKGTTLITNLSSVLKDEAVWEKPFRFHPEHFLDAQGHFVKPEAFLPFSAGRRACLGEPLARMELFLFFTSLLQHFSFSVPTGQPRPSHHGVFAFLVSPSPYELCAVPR
Procedure: National Center for Advancing Translational Sciences [NCATS] Assay Overview: Cytochrome P450 (CYP) enzymes are membrane-bound hemeproteins that play a key role in metabolism of drugs and xenobiotics. Assaying the effect of chemicals on CYP isozymes is useful to minimize the adverse drug reactions and toxicities in drug development process. Chemical compounds were tested for their effect on CYP enzyme activities by using P450-Glo (TM) screening systems (Promega Corporation, Madison, WI). These systems provide a luminescent method containing proluciferin substrates and are converted to luciferin products by CYP isozymes. The luciferin products formed are detected with a luciferin detection reagent, and the amount of light produced is proportional to CYP activity. P450-Glo (TM) CYP2D6 screening system (Catalog. No. V9890) was used to detect the compounds that interfere in CYP2D6 activity.
Assay Protocol Summary: Two ul of enzyme-substrate mix was dispensed into medium binding white/solid 1536-well plates (Greiner Bio-One North America Inc., Monroe, NC) using a Flying Reagent Dispenser (FRD, Aurora Discovery, San Diego, CA). […] The assay plates were incubated at room temperature for 10 min. Then 2 ul of NADPH regeneration solution was added to each well of the assay plates using an FRD and incubated at room temperature for 1 h. The reaction was stopped by adding 4 ul of detection reagent using an FRD and after 20 min incubation at room temperature, the luminescence signal was measured using a ViewLux plate reader (Perkin Elmer, Shelton, CT). Data were expressed as relative luminescence units.
On the % scale 0 is the no-effect control and ±100 the full control effect; potency means the concentration at half of the fitted maximal effect.

SMILES	Potency	activity change, negative = inhibition
CCOC(=O)C1(CCOc2ccccc2)CCN(Cc2ccc(O)c(Cl)c2)CC1	0.425 µM (active)	
N#Cc1ccc(O[C@@H]2c3ccccc3C[C@H]2N2CCC[C@@H](N)C2)c(Cl)c1	0.169 µM (active)	
O=c1cc(N2CCN(c3cccc(C(F)(F)F)c3)CC2)[nH]c(=O)n1C1CCCCC1		-0.412% (inactive)
CC(C)(O)c1ccn2c(-c3ccc(F)c(-c4ccc(F)cc4C#N)c3)cnc2c1F	19 µM (active)	
CCn1c(=O)c(-c2ccc(-c3cncs3)cc2Cl)cc2cnc(Nc3ccc(N4CCN(C)CC4)cc3)nc21		-13.9% (inactive)
CC(=O)Nc1nc(C)c(-c2nc(N3CCCC(O)C3)no2)s1 (stereo not given)	4.25 µM (active)	
CCOc1ccc(-n2c(C(C)N(Cc3cccnc3)C(=O)Cc3ccc(F)c(C(F)(F)F)c3)nc3ncccc3c2=O)cc1 (stereo not given)	23.9 µM (active)	
O=C(Nc1nnc(-c2ccc3c(c2)OCCO3)o1)C1CCCCC1		23.9% (inactive)
Cc1cc(C)cc(-c2cnc3cc(Cl)c(-c4cccc(O)c4)cc3c2OCCCN)c1	7.56 µM (active)	
C#Cc1cccc(Nc2nc3cc(C(=O)O)ccc3c3cncnc23)c1		0.782% (inactive)
Cc1c(C(=O)Nc2ccc(N3CCC(N4CCOCC4)CC3)c(C#N)c2)cnn1-c1ccc(Cl)cc1	12 µM (active)	
CCCN(CCc1ccsc1)C1CCc2c(O)cccc2C1 (stereo not given)	0.338 µM (active)	
Nc1ncnc2c1c(-c1ccc(Oc3ccccc3)cc1)nn2[C@@H]1CCCNC1	15.1 µM (active)	
COc1cc2ncnc(Nc3cccc(I)c3)c2cc1OC	12 µM (active)	
COCc1c(Cl)ccc2c1CC[C@H]2c1ncc[nH]1	1.9 µM (active)	
Cc1cc(F)ccc1[C@H]1C[C@@H](N2CCN3C(=O)CC[C@H]3C2)CCN1C(=O)N(C)[C@H](C)c1cc(C(F)(F)F)cc(C(F)(F)F)c1	13.5 µM (active)	
C=C(C)Cn1c(SCC(=O)c2cccs2)nc2sc3c(c2c1=O)CCCC3		-10.1% (inactive)
O=C(NCC1CCN(Cc2cccc(Cl)c2)CC1)[C@@H]1CCCN(c2ncnc3c2nc2n3CCCC2)C1	15.1 µM (active)	
NC(N)=NC(=O)c1cnn(-c2cccc3ncccc23)c1C1CC1		-11.5% (inactive)
O=c1ccc2ccc(OCCCCN3CCN(c4cccc5sccc45)CC3)cc2[nH]1	1.34 µM (active)	

SMILES	Potency	activity change, negative = inhibition
NC(=O)N1CCC(CC(=O)N2CCC(C3c4ncc(Br)cc4CCc4cc(Cl)cc(Br)c43)CC2)CC1 (stereo not given)	16.9 µM (active)	
C=CC(=O)N1CC(N2CCN(C(=O)CNc3cc(C4CC4)c(Cl)cc3O)CC2)C1		-23% (inactive)
CC1=C(c2ccc(NC(=O)c3c(F)cccc3F)cc2)CN(c2nccs2)CC1		0.586% (inactive)
O=C(c1ccccn1)N(Cc1cccs1)C1(C(=O)NC2CCCCC2)CCCCC1		-5.36% (inactive)
Cc1nc(C#Cc2ccnc(Cl)c2)c(C)n1-c1ccc(OC(F)(F)F)cc1	10.7 µM (active)	
CCN(c1cc(-c2ccc(CN3CCOCC3)cc2)cc(C(=O)NCc2c(C)cc(C)[nH]c2=O)c1C)C1CCOCC1	23.9 µM (active)	
OC1(CN2CCC(COc3noc4cccc(O[C@@H]5CCOC5)c34)CC2)CCOCC1	6.74 µM (active)	
COC[C@H](c1ccc(C(F)(F)F)cc1)N1CCN(C2(C)CCN(C(=O)c3c(C)ncnc3C)CC2)C[C@H]1C	16.9 µM (active)	
CC(C)c1ccc(-c2cc(=O)c3ccccc3o2)cc1	15.1 µM (active)	
CN(C)Cc1ccc(-c2cnn3c(-c4cccc(NC(=O)c5cccc(C(F)(F)F)c5)c4)ccnc23)cc1	13.5 µM (active)	
COCCCNC(=O)c1ccc(Cn2c(=O)c3ccccc3n(Cc3ccc(C(C)C)cc3)c2=O)cc1		-4.83% (inactive)
CCCCNc1ncc2c(-c3ccc(S(=O)(=O)N4CCOCC4)cc3)nn(C3CCC(O)CC3)c2n1 (stereo not given)		5.97% (inactive)
C=C(C)[C@@H]1CC=C(COC(=O)NC(=O)c2ncn3c(=O)n(C)nnc23)CC1		-12.1% (inactive)
Cc1c(O)cc2c(c1C)O[C@](C)(CCC[C@H](C)CCC[C@H](C)CCCC(C)C)CC2		0.782% (inactive)
Nc1cccc(CNC(=O)c2ccc(Oc3ccc(OCc4cccc(F)c4)cc3)nc2)c1		-15.7% (inactive)
CCCN1CCC=C(c2cc(-c3ccc(C)cc3)no2)C1	2.68 µM (active)	
O=C(NNc1nc2cc(F)ccc2n2cccc12)c1cnccn1		-24% (inactive)
CC#C[C@@H](CC(=O)O)c1ccc(OCc2cccc(-c3ccc(C(F)(F)F)cc3)c2)cc1		-25.2% (inactive)
Cc1c(NC(=O)c2cc3c(s2)CCCC3)cccc1-c1cn(C)c(=O)c(Nc2ccc(C3C(=O)N(C)CCN3C)cc2)n1 (stereo not given)		-11.2% (inactive)
COc1ccc(CCN(C)CCCOc2nsc(-c3ccccc3)n2)cc1OC	1.51 µM (active)	
